Laboratory results reported in PubChem BioAssay AID2315 (National Center for Advancing Translational Sciences (NCATS), 2010).
Out of some 290,000 compounds screened, about 27,000 (9.3%) were called active. No stated cut-off is given here; in the data, active means inhibition mostly above about 28% (no sharp cut-off); inactive means mostly below about 43%. For the sample, actives were picked, then their nearest neighbours and some compounds at random.

Experiment: A qHTS for Small Molecule Inhibitors of Shiga Toxin; further: 0% is about no effect
Details: Vero cells, Shiga toxin protein synthesis inhibition reporter; at 38.7 µM, stronger effect = higher value

Compound | inhibition
O=C(N/N=C/c1ccccc1O)/C(=C/c1ccccc1)CCO | 51.6% (active)
CC1CCc2c(sc3nc4n(c(=O)c23)CCS4)C1 (stereo not drawn) | 33.9% (inactive)
NS(=O)(=O)c1ccc2nc(NC(=O)CS(=O)(=O)c3ccc(F)cc3)sc2c1 | -4.57% (inactive)
O=C(Nc1cc(-c2nc3ncccc3o2)ccc1Cl)c1ccco1 | -5.97% (inactive)
N#CC(C#N)=CN=c1ccn(Cc2ccc(Cl)cc2Cl)cc1 | 1.18% (inactive)
Cc1ccc(N(Cc2ccccc2O)C(=O)c2ccccc2F)cc1 | -2.19% (inactive)
CCOC(=O)COn1c(=O)c(-c2ccc(OCC)cc2)[n+]([O-])c2ccccc21 | 44.1% (inactive)
COc1ccc(CN2C(=O)C(C)S/C2=N/N=C/c2ccco2)cc1 (stereo not drawn) | 137% (active)
COc1ccc(CCNC(=O)C2CCCN2C(=O)Nc2ccccc2)cc1OC (stereo not drawn) | 9.89% (inactive)
CC(=O)Nc1ccccc1NC(=O)c1cc(C)cc(C)c1 | -6.09% (inactive)
Cc1ccccc1NC(=O)Cn1cc(C(=O)C2CC2)c2ccccc21 | 14.9% (inactive)
COc1ccc(C(=O)Nc2ccc3c(c2)OCO3)cc1OC | 99% (active)
CCOC(=O)Cn1c(=O)sc2cccc(Cl)c21 | -13.7% (inactive)
Cc1ccsc1-c1cc(C(=O)O)c2c(ccc3ccccc32)n1 | 17.5% (inactive)
COC(=O)COc1ccc2c(=O)c(Oc3ccccc3Br)coc2c1 | -7.5% (inactive)
CCOC(=O)c1ccccc1CN1C(=O)c2ccccc2S1(=O)=O | -3.65% (inactive)
Cc1nc(Cl)cc(N/N=C/c2ccccc2)n1 | 47.5% (inactive)
O=C(Nn1c(-c2ccccc2)nc2ccccc2c1=O)c1ccc([N+](=O)[O-])cc1 | -8.82% (inactive)
O=S(=O)(/N=C(/Nc1ccccn1)c1ccccc1)c1ccc(Cl)cc1 | 14.8% (inactive)
Cc1cccc([C@@H]2[C@@H]3C(=O)N(Cc4ccccc4)C(=O)[C@@H]3[C@]3(C)C(=O)N(c4ccc(Br)cc4)C(=O)N23)c1 | 10.9% (inactive)
O=C(Oc1cccnc1)c1cc2ccccc2oc1=O | 1.26% (inactive)
CC(=O)Nc1ccc(-c2csc(NC=C3C(=O)OC(C)(C)OC3=O)n2)cc1 | 54% (inactive)
O=C(O)C(c1ccccc1)N1C(=O)/C(=C\c2ccc(-c3cccc(Cl)c3)o2)SC1=S (stereo not drawn) | -2.95% (inactive)
CN1CCN(c2ccc(NC(=O)c3ccccc3)cc2)CC1 | 47.5% (active)

Compound | inhibition
COc1ccc(CCNC(=O)CN2C(=O)CCSc3ccccc32)c(OC)c1 | -7.21% (inactive)
COc1cc(/C=C/C(=O)OCC(=O)Nc2cccc(Oc3ccccc3)c2)ccc1O | 51.6% (active)
CCOc1ccc(N(CC(=O)NCCc2ccc(F)cc2)S(=O)(=O)c2ccccc2)cc1 | 10.2% (inactive)
CCc1cc(C(c2ccccc2OC)N2CCOCC2)c(NC(=O)c2ccccc2)s1 (stereo not drawn) | 33.3% (inactive)
O=C(Cc1ccc(Cl)c(Cl)c1)Nc1ccc(SC(F)F)cc1 | 43% (active)
Brc1ccccc1CN1CCC(Cc2ccccc2)CC1 | 14.5% (inactive)
Cc1c(CC(=O)NCCCCCC(=O)O)c(=O)oc2cc3occ(-c4ccccc4)c3cc12 | -4.34% (inactive)
COc1ccc(C2CC(O)(c3ccccc3)Oc3cc(C)cc(C)c32)cc1 (stereo not drawn) | 17.1% (inactive)
O=C(C[C@H]1C(=O)N(c2ccc(F)c(F)c2)C[C@@H]1Cc1ccccc1)Nc1ccccc1 | -3.22% (inactive)
O=C(Cc1cccs1)Nc1ccc([N+](=O)[O-])cc1 | -6.19% (inactive)
O=C(CCS(=O)(=O)Cc1ccccc1)Nc1ccc2c(c1)OCCO2 | -14.4% (inactive)
CCC(=O)Oc1cccc(C(=O)Nc2ccc(-c3nnc(-c4ccco4)o3)cc2)c1 | 90.4% (active)
C/C(=N/NC(=O)c1ccn(C)n1)c1ccncc1 | 81.2% (active)
COc1ccc(/C=N/Nc2nc3ccccc3o2)cc1OC | 101% (active)
CCCc1nc(SCC(=O)N2CCCC2)c2c(=O)n(C)c(=O)n(C)c2n1 | -3.54% (inactive)
O=C(Nc1ccccc1Cl)NC1(C(=O)N2CCOCC2)CCCCC1 | 3.21% (inactive)
COc1ccc(/C=C/C(=O)Nc2ccc(C)cc2)cc1S(=O)(=O)N1CCOCC1 | 20.7% (inactive)
Cn1c(=O)c(=O)n(C)c2cc(S(=O)(=O)CCC(=O)N3CCCCC3)ccc21 | -4.02% (inactive)
NC(=O)C1CCN(CC(O)CSc2ccc(F)cc2)CC1 (stereo not drawn) | 2.41% (inactive)
O=C(CSc1ccc(-c2ccco2)nn1)Nc1cccc(F)c1 | 38.8% (inactive)
Cc1cccc(/C(N)=N/OC(=O)c2ccccc2Cl)c1 | 74.6% (active)
COc1cccc(NC(=O)CCNS(=O)(=O)c2ccc3c(c2)oc(=O)n3C)c1 | 14.5% (inactive)
COc1ccc(C2=NOC3(CC(=O)N(c4ccc(C)cc4)C3=O)C2)cc1 (stereo not drawn) | 36.5% (inactive)
CCOC(=O)N1CCN(C(=O)c2ccc3c(=O)n(CCc4ccc(OC)c(OC)c4)c(=O)[nH]c3c2)CC1 | -3.86% (inactive)
